The source of these data is PubChem BioAssay (EPA / NIEHS).

Assay [1] is described as follows: CCTE_Mundy_HCI_iCellGluta_NOG_NeuronCount: CCTE's Neurite Outgrowth Assay in iCellGluta cells for Neuron Count, Mundy Lab (AID 2284340; active means hit-call score of the fitted dose curve at least 0.9, where 1 is the maximum;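 further: cells fixed about 48 h after compound addition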). The procedure, abridged:
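Neuron count read by automated high-content imaging of Hoechst 33342 and betaIII-tubulin/Alexa Fluor-488 labelling in human iPSC glutamatergic neurons. Activity fitted relative to DMSO.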

Assay [2] is described as follows: CCTE_Mundy_HCI_iCellGluta_NOG_NeuriteCount: CCTE's Neurite Outgrowth Assay in iCellGluta cells for Neurite Count, Mundy Lab (AID 2284342; active means hit-call score of the fitted dose curve at least 0.9, where 1 is the maximum;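 further: chemical exposure about 48 hours starting 2 hours after plating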).
Assay [3] is described as follows: Tanguay_ZF_120hpf_MO24: Oregon State University Tanguay Lab 24 Hour Post-fertilization zebrafish Assay for Mortality (AID 2284389). The procedure, abridged:
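Embryo death at 24 hpf was recorded as present or absent in Tropical 5D zebrafish, dechorionated at 4 hpf and dosed statically from 6 hpf (28C, 0.64% DMSO); 5 uM trimethyltin chloride served as positive control.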

A short description of assay [4]: Tanguay_ZF_120hpf_DP24: Oregon State University Tanguay Lab 24 Hour Post-fertilization zebrafish Assay for Delayed Development (AID 2284390). In outline: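 Scored at 24 hpf as a binary present/absent call of delayed development by brightfield, with dead embryos not assessed. Embryos (5D wild type, chorion removed with pronase at 4 hpf) dosed statically from 6 hpf at 28 C in 0.64% DMSO.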

A short description of assay [5]: Tanguay_ZF_120hpf_CRAN: Oregon State University Tanguay Lab 120 Hour Post-fertilization zebrafish Assay for Craniofacial Malformation (AID 2284397). The procedure, abridged: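 Scoring of craniofacial malformation as a binary endpoint was done at 120 hpf by brightfield microscopy and was not done in dead embryos. Exposure was static, starting at 6 hpf, in dechorionated wild-type embryos held singly at 28C with 0.64% DMSO final.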

The nature of assay [6]: Tanguay_ZF_120hpf_MORT: Oregon State University Tanguay Lab 120 Hour Post-fertilization zebrafish Assay for Mortality (AID 2284399). The procedure, abridged: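 Mortality, recorded present/absent via brightfield imaging at 24 and 120 hpf, in 5D zebrafish embryos exposed statically from 6 hpf after pronase chorion removal. Exposure at 28C, 0.64% DMSO vehicle, DMSO baseline.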

The nature of assay [7]: Tanguay_ZF_120hpf_EDEM: Oregon State University Tanguay Lab 120 Hour Post-fertilization zebrafish Assay for Edema Malformation (AID 2284400). The procedure, abridged:
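Edema recorded as a binary endpoint under brightfield at 120 hpf, excluding embryos that died. Exposure was static, sealed, 28C, from 6 hpf in dechorionated wild-type larvae, final DMSO 0.64%, DMSO as baseline.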

Assay [8] in a line: Tanguay_ZF_120hpf_BRN: Oregon State University Tanguay Lab 120 Hour Post-fertilization zebrafish Assay for Brain Region Malformation (AID 2284402). In outline:
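Binary brightfield scoring of brain malformation at 120 hpf in 5D wild-type larvae, chorion removed with pronase at 4 hpf. Static exposure began at 6 hpf, 28C, sealed plates, DMSO 0.64% (vol/vol) as vehicle baseline.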

Assay [9] is described as follows: Tanguay_ZF_120hpf_TCHR: Oregon State University Tanguay Lab 120 Hour Post-fertilization zebrafish Assay for Touch Responsive (AID 2284403). The procedure, abridged: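 Binary touch-response calls are made at 120 hpf in 5D wild-type zebrafish larvae. These larvae were dechorionated with pronase and exposed singly from 6 hpf in sealed, dark plates at 28 °C with 0.64% DMSO final; dead embryos are excluded.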

The nature of assay [10]: CCTE_Padilla_ZF_Score.Craniofacial: CCTE's 144 Hour Post-fertilization zebrafish Assay Score for Craniofacial Malformation, Padilla Lab (AID 2284405). The procedure, abridged: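 Craniofacial defects were scored at 6 dpf by two blinded observers using stereomicroscopy. Exposure of wild-type embryos began at 6–8 hpf in sealed wells of 10% Hanks' solution at 26C, with chemical removed by rinsing at 5 dpf.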

A short description of assay [11]: CCTE_Padilla_ZF_Score.Spine: CCTE's 144 Hour Post-fertilization zebrafish Assay Score for Spine Malformation, Padilla Lab (AID 2284407). In outline: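 Spine malformation scored at 6 dpf by two independent blinded observers under stereomicroscope, after static sealed exposure from 6–8 hpf at 26C in Hanks' solution with rinse on 5 dpf. Positive-direction fit against DMSO control.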

Assay [12] can be described thus: CCTE_Padilla_ZF_Score.Swim_bladder: CCTE's 144 Hour Post-fertilization zebrafish Assay Score for Swim Bladder Malformation, Padilla Lab (AID 2284408). In outline:
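Swim bladder inflation scored at 6 dpf by two blinded observers under a stereo microscope. Exposure ran from 6–8 hpf in sealed wells of 10% Hanks' at 26C, with rinsing at 5 dpf; DMSO served as baseline.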

The nature of assay [13]: CCTE_Padilla_ZF_Score.Position: CCTE's 144 Hour Post-fertilization zebrafish Assay Score for Position, Padilla Lab (AID 2284409). In outline: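 Wild-type zebrafish embryos (with chorions) exposed singly from 6–8 hpf in sealed wells of Hanks' solution at 26C, rinsed at 5 dpf. At 6 dpf, blinded assessors scored abnormal water-column position by brightfield stereomicroscopy, relative to DMSO.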

Assay [14] is described as follows: CCTE_Padilla_ZF_Score.Living: CCTE's 144 Hour Post-fertilization zebrafish Assay Score for Viability, Padilla Lab (AID 2284410).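 Further: larval death at 6 dpf judged by absent heartbeat or coagulation.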 The procedure, abridged: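 Mortality at 6 dpf, judged as absent heartbeat or coagulation by two blinded observers, after sealed static exposure beginning at 6–8 hpf at 26C. Larvae were rinsed free of chemical at 5 dpf, and activity was fitted relative to DMSO.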

Assay [15] in a line: Tanguay_ZF_120hpf_ANY: Oregon State University Tanguay Lab 120 Hour Post-fertilization zebrafish Assay for Any Mortality and Malformation (AID 2284404). The procedure, abridged: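 Dechorionated Tropical 5D wild-type embryos, one per well from 6 hpf, static exposure in sealed, dark plates at 28C until 120 hpf, 0.64% DMSO final. Brightfield scoring of mortality and malformations as binary presence/absence, pooling 13 morphology endpoints.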

Assay [16] can be described thus: CCTE_Padilla_ZF_Score.General: CCTE's 144 Hour Post-fertilization zebrafish Assay Score for General Malformation, Padilla Lab (AID 2284411). In outline: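 Malformation, death and hatching were scored at 6 dpf by two blinded observers under a stereo microscope. Embryos were dosed singly from 6-8 hpf in sealed plates of 10% Hanks' at 26C and rinsed on 5 dpf; DMSO baseline.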

A short description of assay [17]: CCTE_Padilla_ZF_Score.Edema: CCTE's 144 Hour Post-fertilization zebrafish Assay Score for Edema Malformation, Padilla Lab (AID 2284406). The procedure, abridged:
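Edema scored at 6 dpf by two blinded observers under a stereo microscope, in single outbred wild-type larvae exposed from 6-8 hpf in sealed wells (Hanks', 26C, 14:10 h light) and chemical-free after a 5 dpf rinse.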

Inconclusive results are not listed. Calls of active or inactive are those of the source. How the source made its calls, unless noted: active means hit-call score of the fitted dose curve at least 0.9, where 1 is the maximum; inactive means score below 0.9.

In the case of `O=C(O)C(F)(F)C(F)(F)OC(F)(F)F`, the molecule was classed as inactive in assay [1], in [2], in assay [3], in assay [4], in assay [5] and in assay [6]. The outcome in assay [7], in assay [8], in assay [9], in assay [10], in assay [11] and in assay [12] was inactive. The outcome in assay [13] and in [14] was inactive.

On to `O=S(=O)(O)C(F)(F)C(F)(F)C(F)(F)C(F)(F)C(F)(F)C(F)(F)C(F)(F)F`, for which the call in assay [3], in assay [4], in assay [6] and in assay [11] was inactive. Moreover, the AC50 in assay [5] is 33.4 µM (active); in assay [7], 46.3 µM (active); in assay [8], 52.4 µM (active); in assay [9] it was 43.2 µM (active); in [10], 65.3 µM (active); in assay [12], 21.3 µM (active). For the same molecule, the values for the AC50 in [13] and in [14] were 22 µM (active) and 71 µM (active), respectively.

Turning to `O=C(O)C=C(C(F)(F)F)C(F)(F)F`, the molecule was called inactive in assay [3], in assay [4], in [5], in [6], in assay [7] and in assay [8]. Besides, the outcome in assay [9], in [15], in [10], in [11], in [12] and in assay [13] was inactive. Moreover, in assay [14], the outcome was inactive.

On to `Nc1ccc([N+](=O)[O-])cc1O`, for which the outcome in assay [16] was inactive.

Regarding `OCCCC(F)(F)C(F)(F)C(F)(F)F`, the result in [3], in assay [4], in assay [5], in assay [6], in assay [7] and in assay [8] was inactive. Moreover, the result in assay [9], in assay [10], in [11], in assay [12], in assay [13] and in assay [14] was inactive.

On to `O=C(O)C(F)(F)C(F)(F)F`, for which the result in [3], in assay [4], in assay [5], in assay [6], in assay [7] and in assay [8] was inactive. The molecule was classed as inactive in [9], in assay [10], in assay [11], in [12], in assay [13] and in assay [14]. Besides, the call in assay [16] was inactive.

`O=C(O)C(F)(F)C(F)(F)C(F)(F)C(F)(F)C(F)(F)C(F)(F)C(F)(F)C(F)(F)C(F)(F)C(F)(F)C(F)(F)C(F)(F)C(F)(F)F`: the molecule was called inactive in assay [3], in assay [4], in assay [5], in assay [6], in [7] and in assay [8]. Moreover, the call in assay [9], in assay [10], in assay [11], in assay [12], in assay [13] and in [14] was inactive.

As for `C=CC(F)(F)C(F)(F)C(F)(F)C(F)(F)C(F)(F)C(F)(F)C(F)(F)C(F)(F)F`, the molecule was classed as inactive in assay [3], in assay [4], in assay [5], in assay [6], in [7] and in assay [8]. The molecule was classed as inactive in [9], in assay [15], in assay [10], in assay [17], in assay [11] and in [12]. Further, the molecule was called inactive in assay [13] and in [14].

As for `FC(F)(Br)C(F)(F)C(F)(F)C(F)(F)C(F)(F)C(F)(F)Br`, the result in assay [10], in assay [11], in assay [12], in assay [13] and in assay [14] was inactive.

In the case of `OCC(F)(F)C(F)(F)C(F)(F)C(F)(F)C(F)(F)C(F)F`, the result in assay [3], in assay [4], in [5], in assay [6], in assay [7] and in assay [8] was inactive. The molecule was called inactive in assay [9], in assay [10], in assay [11], in assay [12], in assay [13] and in assay [14].

With `COC(=O)CCC(F)(F)C(F)(F)C(F)(F)C(F)(F)F`, the molecule was called inactive in assay [3], in [4], in assay [5], in [6], in assay [7] and in assay [8]. The call in assay [9] was inactive.

As for `C=CC(F)(F)C(F)(F)C(F)(F)C(F)(F)C(F)(F)C(F)(F)C(F)(F)C(F)(F)C=C`, the call in assay [3], in assay [4], in assay [5], in assay [6], in assay [7] and in assay [8] was inactive. In addition, in assay [9], the molecule was called inactive.

With `FC(F)(F)C(F)(F)CNCC(F)(F)C(F)(F)F`, the outcome in assay [3], in [4], in [5], in [6], in assay [7] and in assay [8] was inactive. Also, the molecule was called inactive in assay [9], in assay [15], in assay [10], in [11], in [13] and in assay [14]. Moreover, the result in assay [16] was inactive. Also, in assay [12], the AC50 was 0.00275 µM (active).

For the molecule `NC(=O)C(F)(F)C(F)(F)C(F)(F)C(F)(F)F`, the call in assay [3], in [4], in assay [5], in assay [6], in assay [7] and in [8] was inactive. Moreover, the molecule was called inactive in assay [9], in assay [10], in assay [11], in assay [12], in [13] and in assay [14].

For `O=C(O)C(F)(F)C(F)(F)C(F)(F)C(F)(F)F`, the result in [3], in [4], in assay [5], in [6], in assay [7] and in assay [8] was inactive. Besides, the outcome in assay [9], in [10], in assay [11], in [12], in [13] and in assay [14] was inactive. Moreover, the molecule was classed as inactive in assay [16].

Take `OCC(F)(F)C(F)(F)C(F)(F)C(F)(F)C(F)(F)C(F)(F)F`: the molecule was called inactive in [3], in assay [4], in assay [5], in assay [6], in assay [7] and in [8]. The result in assay [9], in assay [10], in assay [11], in assay [12], in assay [13] and in [16] was inactive. Besides, the AC50 in [15] was 112 µM (active); in assay [14], 88 µM (active).

The AC50 is the concentration at which the activity in the assay is half-maximal.
